High-throughput results from PubChem BioAssay.
FECH block = human FECH heme synthesis enzyme inhibition | calls only at 10 µM (by protocol) | 20,000 compounds, 3.3% hits | purified FECH, Ni-mesoporphyrin absorbance 550 nm | AID 1671448 | P22830;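 active = enzyme reaction rate more than 3 SD below the solvent-only control wells on the same plate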;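 note: lower slope than DMSO wells means FECH inhibition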
Target sequence (P22830 whole entry, looked up): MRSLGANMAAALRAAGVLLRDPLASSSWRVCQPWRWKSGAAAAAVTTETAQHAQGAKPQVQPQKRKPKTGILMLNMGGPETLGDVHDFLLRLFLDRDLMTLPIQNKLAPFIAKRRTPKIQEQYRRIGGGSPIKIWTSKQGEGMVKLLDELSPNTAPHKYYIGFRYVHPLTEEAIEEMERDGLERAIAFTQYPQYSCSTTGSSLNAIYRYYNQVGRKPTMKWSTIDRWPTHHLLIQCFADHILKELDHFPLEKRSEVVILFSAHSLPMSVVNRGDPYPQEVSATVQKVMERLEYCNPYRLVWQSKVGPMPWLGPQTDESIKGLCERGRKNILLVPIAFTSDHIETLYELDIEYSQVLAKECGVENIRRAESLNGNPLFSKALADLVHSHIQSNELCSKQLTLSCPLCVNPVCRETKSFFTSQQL
Active calls of the source: *; i = inactive; + = active, no number. Only a selection was taken, and hits are over-represented in it overall.

SMILES | FECH block
CSc1ccccc1NC(=O)CN1c2ccc(C(C)C)cc2-c2ccccc2S1(=O)=O | i
FC1(F)Oc2cccc(-c3nccn3CCCn3ccnc3)c2O1 | i
Cc1nc(C(C)C)ncc1C(=O)N1CCC(Cc2cccc(C(=O)O)c2)C1 (stereo not given) | i
CCc1nc(-c2cc(S(N)(=O)=O)ccc2OC)no1 | +
COc1ccc(CNC(=O)CN2CCCN(Cc3cccc(Cl)c3)S2(=O)=O)cc1 | i
O=C(Nc1ccc(Br)cc1F)N1CCC(n2cnc3cccnc32)CC1 | +
Cc1cc(C)n(CCNC(=O)CN2CCOc3ccccc3C2)c(=O)n1 | i
CCCCCN(c1nc2nc(C)c(Cl)c(C)n2n1)S(=O)(=O)c1ccc(Cl)cc1 | i
Cc1ccc(NC(=O)N2CCC(n3cnc4cccnc43)CC2)c(Cl)c1 | i
Cc1ccc(-n2ncc3c(-n4nc(C)cc4NC(=O)C4CCCC4)ncnc32)c(C)c1 | +
CN(C)C(C(=O)NCC1(O)CCCCC1)c1cccc(F)c1 (stereo not given) | +
COc1cccc(NC(=O)N2CCC(n3cnc4cccnc43)CC2)c1 | +
Cc1cccc(S(=O)(=O)NCc2nc3cccnc3n2Cc2ccc(F)cc2)c1 | i
COc1cc(NC(=O)N2CCC(n3cnc4cccnc43)CC2)cc(OC)c1 | i
O=C(Nc1ccccc1-c1ccccc1)N1CCCn2cncc2C1 | i
Cc1cccc(C)c1NC(=O)CN1CCN(Cc2ccccc2Cl)S1(=O)=O | i
O=C(CN1C(=O)c2cccnc2Sc2ccccc21)NCCc1ccco1 | i
COc1cc(C)c(S(=O)(=O)N2CCC3(CC2)NCCNC3=O)c(C)c1C | i
CCOC(=O)c1ccccc1NC(=O)NCCn1c(-c2ccncc2)nc2cccnc21 | +
CCCCOc1ccc(S(=O)(=O)N2CCN(c3nc(C)cc(N4CCCC4)n3)CC2)cc1 | +
O=C(NCc1cccnc1)C1CCCN(C2CCN(C(=O)c3ccn[nH]3)CC2)C1 (stereo not given) | i
O=c1c(Nc2ccccc2F)c(-c2ccc3c(c2)CCCC3)c1=O | +
Cn1nc(C2CC(=O)NCc3nc4ccccn4c32)c2c(Cl)cccc21 (stereo not given) | i
NC(=O)c1cccnc1N1CCC(n2cc(-c3ccsc3)nn2)CC1 | i
COc1cccc(S(=O)(=O)N2CCN(Cc3nc4cccnc4n3-c3ccccc3)CC2)c1 | i
SMILES | FECH block
CCc1cc(Sc2ccccc2NC(=O)c2cc(OC)cc(OC)c2)n2nc(C)nc2n1 | i
COc1ccc(CCNC(=O)CN2CCN(Cc3ccc(F)cc3Cl)S2(=O)=O)cc1OC | +
Cc1ccc(C(=O)Nc2nc3n(n2)C(c2ccc(F)cc2)C=C(c2ccccc2)N3)cc1 (stereo not given) | i
COc1ccccc1N(Cc1nc2nc(C)cc(C)n2n1)C(=O)c1cc(OC)c(OC)c(OC)c1 | i
O=C(Nc1nc2n(n1)C(c1ccc(Cl)cc1)C=C(c1ccccc1)N2)c1cccc(Cl)c1 (stereo not given) | i
OCc1cccc(-c2ccc(-c3nc(-c4ccccc4F)no3)cn2)c1 | i
Cc1ccc(C)c(NC(=O)CN2CCN(Cc3ccccc3C)S2(=O)=O)c1 | i
CCO[C@H]1COC[C@@H]1NC(=O)CN1CCC(C)=N1 | i
O=C1OCCN1Cc1nc(C2(c3ccc(F)cc3)CCOC2)no1 (stereo not given) | i
Cc1cc(C)n2nc(CN(C(=O)CC(C)C)c3ccc(F)cc3)nc2n1 | i
COc1cccc(Cn2c(CNC(=O)c3ccc(OC)cc3OC)nc3cccnc32)c1 | +
COc1ccccc1C(=O)Nc1ccccc1Sc1c(C)c(C)nc2ncnn12 | i
COc1ccc(NC(=O)CN2CCN(Cc3ccccc3C)S2(=O)=O)cc1OC | +
CCOC(=O)c1ccc(NC(=O)CN2CCCN(Cc3cccc(F)c3)S2(=O)=O)cc1 | i
CCOCCCNC(=O)Cn1nc(N2CCN(c3ccc(F)cc3)CC2)ccc1=O | i
CC(c1cccc(-c2ccc3nc(CO)[nH]c3c2)c1)N1CCCC1 (stereo not given) | i
CC(=O)Nc1ccc(-c2nc(-c3ccc4c(c3)Sc3ccccc3C(=O)N4C)no2)cc1 | i
CSc1ccc(CNC(=O)CSc2cc(Oc3cc(C)cc(C)c3)ncn2)cc1 | +
CC(C)NC(=O)CN1C(=O)CC(c2ccc(Br)s2)=Nc2ccccc21 | i
COc1ccccc1CNC(=O)CNCc1nc2c(C)cccc2o1 | i
CCc1ncc(C(=O)N2CCn3nc(C(=O)Nc4ccccc4)cc3C2)cn1 | i
CCCCC1C(=O)N(C)CCN1C(=O)Nc1nc(-c2ccccc2)ns1 (stereo not given) | i
COc1cc(NC(=O)CSc2cc(Oc3cc(C)cc(C)c3)ncn2)cc(OC)c1 | +
O=C(O)CCCC(=O)Nc1nc2n(n1)C(c1ccc(F)cc1)C=C(c1ccccc1)N2 (stereo not given) | i
O=C(CN1CCN(Cc2ccc(F)cc2Cl)S1(=O)=O)Nc1ccc2c(c1)OCO2 | i
Cc1ccc(CN2CC(C(=O)N3CCN(C)C(=O)C3)CC2=O)cc1 (stereo not given) | i
CN1CCC2(CC1)CN(C(=O)CN1C(=O)NC(=O)C1(C)C)CCN2C | i
CCCN(CCC)c1ncc(NS(=O)(=O)c2ccc(Br)cc2)cc1C(=O)O | i
